# Data reported in PubChem BioAssay.
# Where “and” joins values, the source holds several entries; their conditions need not be identical. Identical values can stand only once. Records with an inconclusive call do not appear. Calls of active or inactive are those of the source.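 The calls were made as follows, unless noted: active = compounds whose cell count with miR-34 switched on is under 0.7 times the count with it off; inactive = the rest.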
# Key:
# [1] = compounds altering viability of human ES cells (AID 493140; call rule not given here;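 also: cells exposed to compounds for four days before counting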); conditions: human embryonic stem cell survival screen; stronger effect = higher value
# [2] = viability loss with induced miR-34 in A549 – imaging, A549 dox-inducible miR-34, nuclei and caspase counts, primary screen (AID 1347080); conditions: A549 miR-34 inducible, Hoechst nuclei count, 48 h
# [3] = galactose survival enhancers in mitochondrial complex I cybrids – cell-based, galactose medium, ATP luminescence, primary screen (AID 1645843;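 active = z-score of at least 1.8 in each of two replicates, scored against plate mean and spread of sample wells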;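 also: positive z means more ATP and so rescue of galactose-driven cybrid death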); conditions: complex I mutant cybrid cells, 72 h, stronger effect = higher value
# [4] = target: ATP-dependent translocase ABCB1 (Homo sapiens) (UniProt P08183); assay: P-glycoprotein substrate transport blockade – cell-based (AID 377; in the data active = fluorescence slope change above about 50%); conditions: MDR1-expressing cells, fluorescent substrate accumulation slope; stronger effect = higher value; concentration not given here
# Chain of ATP-dependent translocase ABCB1 (Homo sapiens) (P08183 whole entry, looked up): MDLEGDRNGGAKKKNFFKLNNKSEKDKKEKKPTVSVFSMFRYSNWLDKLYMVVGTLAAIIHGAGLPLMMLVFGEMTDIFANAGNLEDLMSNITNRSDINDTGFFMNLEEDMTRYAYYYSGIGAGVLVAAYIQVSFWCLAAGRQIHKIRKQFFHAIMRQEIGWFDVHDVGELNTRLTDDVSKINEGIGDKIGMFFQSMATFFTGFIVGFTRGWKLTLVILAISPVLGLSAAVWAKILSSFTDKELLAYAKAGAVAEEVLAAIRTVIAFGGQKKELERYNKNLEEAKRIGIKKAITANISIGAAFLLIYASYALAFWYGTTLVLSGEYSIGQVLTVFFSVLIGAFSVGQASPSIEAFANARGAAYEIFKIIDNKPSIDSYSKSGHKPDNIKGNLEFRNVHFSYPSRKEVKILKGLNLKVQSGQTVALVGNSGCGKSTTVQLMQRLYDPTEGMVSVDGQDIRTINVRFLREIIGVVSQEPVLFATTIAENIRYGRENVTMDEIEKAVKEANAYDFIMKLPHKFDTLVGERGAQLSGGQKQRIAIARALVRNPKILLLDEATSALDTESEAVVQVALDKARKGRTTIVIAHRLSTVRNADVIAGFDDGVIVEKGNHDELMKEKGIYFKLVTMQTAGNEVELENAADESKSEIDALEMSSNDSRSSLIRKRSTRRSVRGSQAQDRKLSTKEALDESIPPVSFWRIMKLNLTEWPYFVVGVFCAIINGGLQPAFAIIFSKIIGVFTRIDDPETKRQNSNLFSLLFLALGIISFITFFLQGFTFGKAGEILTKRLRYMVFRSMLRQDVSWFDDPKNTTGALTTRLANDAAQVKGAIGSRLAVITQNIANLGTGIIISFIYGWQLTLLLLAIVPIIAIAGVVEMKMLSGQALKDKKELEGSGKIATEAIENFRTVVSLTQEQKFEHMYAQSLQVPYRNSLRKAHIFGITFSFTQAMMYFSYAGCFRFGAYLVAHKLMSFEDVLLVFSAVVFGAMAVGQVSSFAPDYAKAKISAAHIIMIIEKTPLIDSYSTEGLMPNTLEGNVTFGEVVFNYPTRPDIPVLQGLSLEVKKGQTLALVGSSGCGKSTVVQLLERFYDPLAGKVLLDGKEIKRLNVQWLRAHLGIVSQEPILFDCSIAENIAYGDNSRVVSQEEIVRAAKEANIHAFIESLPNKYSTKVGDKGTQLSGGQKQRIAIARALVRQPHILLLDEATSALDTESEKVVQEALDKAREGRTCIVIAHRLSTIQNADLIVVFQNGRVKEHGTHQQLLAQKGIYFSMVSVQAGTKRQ
# [5] = P. berghei load reduction in hepatocytes – cell-based, HepG2, luciferase luminescence, HepG2 viability, primary screen (AID 624349; in the data active = parasite load remaining mostly below about 12%, no sharp cut-off; inactive = mostly above about 10%;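 also: 100% = mean of DMSO negative control wells on the same plate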); conditions: P. berghei liver stage in HepG2, luciferase luminescence, concentration not given here; parasite load remaining: stronger effect = lower value; viability: measured here: HepG2 viability without parasites
# [6] = compounds altering circadian rhythm period length – cell-based, LOPAC library, luminescence reporter (AID 2774; call rule not given here;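 also: values are relative to mean of DMSO wells on each plate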); conditions: circadian reporter cells, at 7 µM, actives lie on both sides
# [7] = system: Hepatitis C virus NS3 helicase; assay: blockers of NS3h binding to ssDNA – biochemical, fluorescence polarization, LOPAC1280 library, primary screen (AID 687035; in the data active = inhibition above about 37%); conditions: Purified HCV NS3 helicase, Cy5-dT15 ssDNA binding fluorescence polarization; stronger effect = higher value; concentration not given here
# [8] = compounds altering Cy5-DNA-NS3h complex signal – biochemical, LOPAC1280, artefact control for HCV NS3 helicase inhibitor project (AID 687037; call rule not given here); conditions: Cy5-DNA-NS3h complex fluorescence interference counterscreen
# [9] = measured here: relative caspase fold change +Dox/-Dox
# [10] = measured here: total cells with miR-34 induction, stronger effect = lower value
# [11] = measured here: total cells without miR-34 induction
# [12] = stronger effect = lower value, cell number ratio, induced over uninduced
compound,measurement,setting,value
CCCCCCCCCCCCCCCC(=O)OC[C@H](COP(=O)([O-])OCC[N+](C)(C)C)OC(C)=O,survival,[1],57 (inactive)
same,fold change,[2]; stronger effect = lower value,0.988 (inactive)
same,fold change,[2]; [9],1.32
same,cell count,[2]; [10],5610
same,cell count,[2]; [11],5670
COc1cccc([C@@]2(O)CCCCC2CN(C)C)c1 (stereo partly specified),fold change,[2]; stronger effect = lower value,0.881 (inactive)
same,fold change,[2]; [9],1.09
same,cell count,[2]; [10],9920
same,cell count,[2]; [11],11300
same,z-score,[3],0.56 (inactive)
C[C@]12CCC(O)CC1=CCC1C2CC[C@@]2(C)C1CC[C@]2(C)O (stereo partly specified),fold change,[2]; stronger effect = lower value,0.929 (inactive)
same,fold change,[2]; [9],1.41
same,cell count,[2]; [10],9340
same,cell count,[2]; [11],10100
same,z-score,[3],-0.34 (inactive)
CNC1CC(c2ccc(Cl)c(Cl)c2)c2ccccc21 (stereo unspecified),fold change,[2]; [12],0.956 (inactive)
same,fold change,[2]; [9],1.45
same,cell count,[2]; [10],5010
same,cell count,[2]; [11],5240
same,z-score,[3],-1.44 (inactive)
O=C1C=C2C=C[C@@H]3CC2(O1)[C@H]1CCCCN31,fluorescence slope change,[4],28.7% (inactive)
same,survival,[1],2.33 (inactive)
same,parasite load remaining,[5],0.53% (active)
same,viability,[5],98.2%
same,fold change,[2]; stronger effect = lower value,0.999 (inactive)
same,fold change,[2]; [9],0.949
same,cell count,[2]; [10],2810
same,cell count,[2]; [11],2810
CC(C)CC(NP(=O)(O)O[C@@H]1O[C@@H](C)[C@H](O)[C@@H](O)[C@H]1O)C(=O)NC(Cc1c[nH]c2ccccc12)C(=O)O (stereo partly specified),period change,[6],0.015 h (inactive)
same,inhibition,[7],-2% (inactive)
same,fluorescence ratio (interference),[8],1 (inactive)
same,fold change,[2]; stronger effect = lower value,0.965 (inactive)
same,fold change,[2]; [9],0.942
same,cell count,[2]; [10],10500
same,cell count,[2]; [11],10900
same,z-score,[3],0.455 (inactive)
NC(CCCCCP(=O)(O)O)C(=O)O (stereo unspecified),period change,[6],-0.03 h (inactive)
same,inhibition,[7],-1% (inactive)
same,fluorescence ratio (interference),[8],1 (inactive)
same,fold change,[2]; stronger effect = lower value,1.02 (inactive)
same,fold change,[2]; [9],2.45
same,cell count,[2]; [10],10400
same,cell count,[2]; [11],10200
same,z-score,[3],0.42 (inactive)
C[C@]12CCC(O)CC1=CCC1C2CC[C@]2(C)C(=O)CCC12 (stereo partly specified),fold change,[2]; stronger effect = lower value,1.16 (inactive)
same,fold change,[2]; [9],1.21
same,cell count,[2]; [10],7950
same,cell count,[2]; [11],6860
same,z-score,[3],-0.11 (inactive)
CN1CC[C@]2(c3cccc(O)c3)Cc3nc4ccccc4cc3CC2C1 (stereo partly specified),fold change,[2]; [12],0.813 (inactive)
same,fold change,[2]; [9],1.31
same,cell count,[2]; [10],7470
same,cell count,[2]; [11],9190
same,z-score,[3],-0.555 (inactive)
CCN1C[C@@]2(COC)C3[C@@H](OC)[C@H]4[C@@H]1[C@@]3(C1C[C@@]3(O)[C@H](OC(=O)c5ccccc5)C1[C@]4(OC(C)=O)[C@@H](O)[C@H]3OC)[C@@H](OC)C[C@H]2O (stereo partly specified),survival,[1],3.83 (inactive)
same,parasite load remaining,[5],56% (inactive) and 73.1% (inactive)
same,viability,[5],104% and 80.1%
same,fold change,[2]; stronger effect = lower value,0.874 (inactive)
same,fold change,[2]; [9],1.14
same,cell count,[2]; [10],8650
same,cell count,[2]; [11],9900
C=C(C)CN1CC[C@]23c4c5ccc(O)c4OC2c2[nH]c4ccccc4c2C[C@@]3(O)C1C5 (stereo partly specified),fold change,[2]; stronger effect = lower value,0.245 (active)
same,fold change,[2]; [9],1.96
same,cell count,[2]; [10],761
same,cell count,[2]; [11],3110
same,z-score,[3],-1.44 (inactive)
